In all, about 5,500 compounds went through this assay and about 2,000 (36%) were called active. About 18% were inconclusive and are not listed. No stated cut-off is given here; in the data, active means normalized growth mostly below about 0.91 (no sharp cut-off); inconclusive means no clear call, values can overlap the other calls; inactive means mostly above about 0.92. Some of the results follow.
Assay: chemical genetic growth profiling, strain panel (AID 1159580);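 further: tested at 20 µM; growth read once vehicle control cultures reached saturation at 30 °C; 1 = growth at the plate median or of vehicle wells; lower values mean less growth of the strain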
Details: growth OD

Measured: normalized growth

CCN(CC)CCNC(=O)c1cc(Br)c(N)cc1OC
inactive: S. cerevisiae deletion strains, locus YJR043C, strain POL32, active compounds read low 0.917 | S. cerevisiae deletion strains, locus YJR066W, strain TOR1, active compounds read low 0.933 | S. cerevisiae deletion strains, locus YKL009W, strain mrt4, active compounds read low 0.955 | S. cerevisiae deletion strains, locus YKL068W, active compounds read low 0.989 | S. cerevisiae deletion strains, locus YKL085W, strain MDH1 (second series), active compounds read low 0.993 | S. cerevisiae deletion strains, locus YKL085W, strain MDH1, active compounds read low 0.993 | S. cerevisiae deletion strains, locus YKL160W, strain elf1, active compounds read low 0.985 | S. cerevisiae deletion strains, locus YKL190W, strain CNB1, active compounds read low 0.982 | S. cerevisiae deletion strains, locus YKR001C, strain vps1, active compounds read low 0.984 | S. cerevisiae deletion strains, locus YKR026C, strain gcn3, active compounds read low 0.971 | S. cerevisiae deletion strains, locus YKR091W, strain srl3, active compounds read low 0.99 | S. cerevisiae deletion strains, locus YLL001W, strain dnm1, active compounds read low 1 | S. cerevisiae deletion strains, locus YLL026W, active compounds read low 0.99 | S. cerevisiae deletion strains, locus YLL041C, strain sdh2, active compounds read low 0.98 | S. cerevisiae deletion strains, locus YLR027C, strain aat2, active compounds read low 0.992 | S. cerevisiae deletion strains, locus YLR039C, strain RIC1, active compounds read low 0.974 | S. cerevisiae deletion strains, locus YLR058C, strain SHM2, active compounds read low 0.971 | S. cerevisiae deletion strains, locus YLR102C, strain apc9, active compounds read low 0.991 | S. cerevisiae deletion strains, locus YLR113W, strain HOG1, active compounds read low 1.01 | S. cerevisiae deletion strains, locus YLR221C, strain rsa3, active compounds read low 0.992 | S. cerevisiae deletion strains, locus YLR258W, strain gsy2, active compounds read low 0.991 | S. cerevisiae deletion strains, locus YLR262C, strain YPT6 (second series), active compounds read low 1.02 | S. cerevisiae deletion strains, locus YLR262C, strain YPT6, active compounds read low 0.958 | S. cerevisiae deletion strains, locus YLR268W, strain sec22, active compounds read low 0.983 | S. cerevisiae deletion strains, locus YLR320W, strain mms22, active compounds read low 1.01 | S. cerevisiae deletion strains, locus YLR330W, strain CHS5, active compounds read low 1 | S. cerevisiae deletion strains, locus YLR342W, strain FKS1 (second series), active compounds read low 1.08 | S. cerevisiae deletion strains, locus YLR342W, strain FKS1, active compounds read low 0.991 | S. cerevisiae deletion strains, locus YLR357W, strain rsc2, active compounds read low 0.974 | S. cerevisiae deletion strains, locus YLR370C, strain arc18, active compounds read low 0.994 | S. cerevisiae deletion strains, locus YLR371W, strain rom2, active compounds read low 0.995 | S. cerevisiae deletion strains, locus YLR384C, strain iki3, active compounds read low 0.991 | S. cerevisiae deletion strains, locus YLR418C, strain cdc73, active compounds read low 1.04 | S. cerevisiae deletion strains, locus YML016C, strain PPZ1, active compounds read low 0.994 | S. cerevisiae deletion strains, locus YML032C, strain rad52, active compounds read low 0.968 | S. cerevisiae deletion strains, locus YML120C, strain ndi1, active compounds read low 0.99 | S. cerevisiae deletion strains, locus YML124C, strain tub3, active compounds read low 0.98 | S. cerevisiae deletion strains, locus YMR058W, strain fet3, active compounds read low 0.982 | S. cerevisiae deletion strains, locus YMR078C, strain ctf18, active compounds read low 0.988 | S. cerevisiae deletion strains, locus YMR125W, strain sto1, active compounds read low 0.975 | S. cerevisiae deletion strains, locus YMR129W, active compounds read low 0.986 | S. cerevisiae deletion strains, locus YMR205C, strain PFK2, active compounds read low 1.03 | S. cerevisiae deletion strains, locus YMR223W, strain ubp8, active compounds read low 1.02 | S. cerevisiae deletion strains, locus YMR231W, strain pep5, active compounds read low 1 | S. cerevisiae deletion strains, locus YMR307W, strain GAS1, active compounds read low 1.07 | S. cerevisiae deletion strains, locus YNL067W, strain RPL9B, active compounds read low 0.964 | S. cerevisiae deletion strains, locus YNL071W, strain lat1, active compounds read low 0.987 | S. cerevisiae deletion strains, locus YNL153C, strain GIM3, active compounds read low 0.961 | S. cerevisiae deletion strains, locus YNL183C, strain NPR1, active compounds read low 0.956 | S. cerevisiae deletion strains, locus YNL209W, strain ssb2, active compounds read low 0.988 | S. cerevisiae deletion strains, locus YNL233W, strain BNI4, active compounds read low 0.957 | S. cerevisiae deletion strains, locus YNL248C, strain rpa49, active compounds read low 0.969 | S. cerevisiae deletion strains, locus YNL250W, strain rad50, active compounds read low 0.986 | S. cerevisiae deletion strains, locus YNL271C, strain bni1, active compounds read low 0.988 | S. cerevisiae deletion strains, locus YNL298W, strain CLA4, active compounds read low 0.985 | S. cerevisiae deletion strains, locus YNL307C, strain MCK1, active compounds read low 0.981 | S. cerevisiae deletion strains, locus YNL322C, strain KRE1 (second series), active compounds read low 0.987 | S. cerevisiae deletion strains, locus YNR049C, strain mso1, active compounds read low 0.969 | S. cerevisiae deletion strains, locus YNR052C, strain pop2, active compounds read low 0.992 | S. cerevisiae deletion strains, locus YOL006C, strain TOP1, active compounds read low 0.879 | S. cerevisiae deletion strains, locus YOL012C, strain htz1 1.14 | S. cerevisiae deletion strains, locus YOL147C, strain pex11, active compounds read low 0.989 | S. cerevisiae deletion strains, locus YOR001W, strain rrp6, active compounds read low 0.966 | S. cerevisiae deletion strains, locus YOR061W, strain CKA2, active compounds read low 0.97 | S. cerevisiae deletion strains, locus YOR069W, strain VPS5, active compounds read low 0.992 | S. cerevisiae deletion strains, locus YOR070C, strain gyp1, active compounds read low 0.996 | S. cerevisiae deletion strains, locus YOR080W, strain dia2, active compounds read low 0.975 | S. cerevisiae deletion strains, locus YOR083W, strain WHI5, active compounds read low 0.978 | S. cerevisiae deletion strains, locus YOR106W, strain vam3, active compounds read low 0.992 | S. cerevisiae deletion strains, locus YOR136W, strain idh2, active compounds read low 0.977 | S. cerevisiae deletion strains, locus YOR144C, strain elg1, active compounds read low 0.998 | S. cerevisiae deletion strains, locus YOR184W, strain ser1, active compounds read low 0.987 | S. cerevisiae deletion strains, locus YOR231W, strain MKK1, active compounds read low 0.96 | S. cerevisiae deletion strains, locus YOR265W, strain rbl2, active compounds read low 0.996 | S. cerevisiae deletion strains, locus YOR270C, strain vph1, active compounds read low 1.01 | S. cerevisiae deletion strains, locus YOR290C, strain snf2, active compounds read low 0.956 | S. cerevisiae deletion strains, locus YOR316C, strain cot1, active compounds read low 0.975 | S. cerevisiae deletion strains, locus YPL051W, strain arl3, active compounds read low 0.981 | S. cerevisiae deletion strains, locus YPL078C, strain atp4, active compounds read low 0.975 | S. cerevisiae deletion strains, locus YPL106C, strain sse1, active compounds read low 0.965 | S. cerevisiae deletion strains, locus YPL240C, strain hsp82, active compounds read low 0.98 | S. cerevisiae deletion strains, locus YPL256C, strain CLN2, active compounds read low 0.963 | S. cerevisiae deletion strains, locus YPR119W, strain clb2, active compounds read low 0.99 | S. cerevisiae deletion strains, locus YPR141C, strain kar3, active compounds read low 0.99 | S. cerevisiae deletion strains, locus YPR163C, strain tif3, active compounds read low 0.998 | S. cerevisiae deletion strains, locus YPR167C, strain met16, active compounds read low 0.991 | S. cerevisiae deletion strains, strain wtn01, active compounds read low 1.03 | S. cerevisiae strains, strain wild type, active compounds read low 0.987
